Source: PubChem BioAssay
The source made the active and inactive calls.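 Rule for the calls, unless noted: active = compounds lowering colon cancer cell viability after pretreatment blocking the GSK3B kinase; inactive = the rest.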

Assay: stimulators of insulin release from INS-1E, primary screen, cell-based, 5 mM glucose, NPC library (AID 1117329;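 active = compound raises insulin release from rat beta cells at 5 mM glucose, no numeric limit stated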; note: reference of the scale not given here)
Conditions: rat INS-1E insulin secretion, at 10 µM, stronger effect = higher value

| Compound | insulin secretion stimulation |
| --- | --- |
| Cc1nc2ccccc2n1Cc1ccc(Cl)cc1 | -3.2% (inactive) |
| C[N+](C)(C)CC(O)CC(=O)[O-] (stereo not given) | 3.9% (inactive) |
| CN1CC[C@H](c2c(O)cc(O)c3c(=O)cc(-c4ccccc4Cl)oc23)[C@H](O)C1 | 2.75% (inactive) |
| COc1ccc(-n2nc(CCC(=O)N(C)O)cc2-c2ccc(Cl)cc2)cc1 | 2.7% (inactive) |
| O=C(O)CCCCC(=O)O | -0.6% (inactive) |
| Cc1cccn2c(=O)c(-c3nnn[nH]3)cnc12 | -1.3% (inactive) |
| Cc1cc(CC(C)CC(C)(C)C)n(O)c(=O)c1 (stereo not given) | 2.2% (inactive) |
| CCC1C(=O)OCC1Cc1cncn1C (stereo not given) | 3.7% (inactive) |
| O=C1OC2(c3ccccc31)c1cc(I)c(O)c(I)c1Oc1c2cc(I)c(O)c1I | 1.6% (inactive) |
| N[C@@H](Cc1ccc(O)cc1)C(=O)O | 3.9% (inactive) |
| CCOCCn1c(N2CCCN(C)CC2)nc2ccccc21 | 4.3% (inactive) |
| O=C1NCN(c2ccccc2)C12CCN(CCCC(c1ccc(F)cc1)c1ccc(F)cc1)CC2 | 2.5% (inactive) |
| CCN(CC)C(=O)Nc1ccc(OCC(O)CNC(C)(C)C)c(C(C)=O)c1 (stereo not given) | 9.4% (inactive) |
| Cc1ncc([N+](=O)[O-])n1C | 4.1% (inactive) |
| CN(C)CCOC1=Cc2ccccc2Sc2ccc(Cl)cc21 | 14.5% (inactive) |
| C[C@]1(Cn2ccnn2)[C@H](C(=O)O)N2C(=O)C[C@H]2S1(=O)=O | 10.1% (inactive) |
| CCOc1ccccc1C(N)=O | -1.8% (inactive) |
| N#Cc1cc(NC(=O)C(=O)O)c(Cl)c(NC(=O)C(=O)O)c1 | 2.2% (inactive) |
| Clc1cc(Cl)c(OCC#CI)cc1Cl | 9.6% (inactive) |
| CCCCC(CC)COC(=O)c1ccccc1O (stereo not given) | -2% (inactive) |
| CCOc1ccccc1OCC1CNCCO1 (stereo not given) | 1.75% (inactive) |

Assay: growth inhibition of GSK3B-pretreated HCT116 cells – cell-based, CellTiter-Glo, 0.2 to 20 µM (AID 1117336)
Conditions: HCT116 viability after GSK3B inhibitor, at 20 µM, stronger effect = higher value

| Compound | viability decrease |
| --- | --- |
| O=C1NCCN1CCN1CCC(c2cn(-c3ccc(F)cc3)c3ccc(Cl)cc23)CC1 | 99.9% (active) |
| CC(CN(C)C)C(C)(O)Cc1ccc(Cl)cc1 (stereo not given) | -15% (inactive) |
| O=c1[nH]c(=O)n([C@H]2CCCO2)cc1F | 6% (inactive) |
| O=C(CCCl)NCCc1ccccc1 | -9.9% (inactive) |
| COc1cc(O)c(C(=O)c2ccccc2)cc1S(=O)(=O)O | -7.35% (inactive) |
| CCNC(=O)/C=C/c1cccc(Br)c1 | -9.75% (inactive) |
| Nc1c[n+](N2CCOCC2)no1 | 15.5% (inactive) |
| O=C(OCCOCCO)c1ccccc1Nc1cccc(C(F)(F)F)c1 | 79.4% (active) |
| CCOC(=O)[C@@](C)(N)Cc1ccc(O)c(O)c1 | 37.5% (inactive) |
| CCCCC(O)c1ccccc1 (stereo not given) | -9.5% (inactive) |
| Cn1c(=O)c2c(ncn2CC(=O)O)n(C)c1=O | 20.3% (inactive) |
| O=P(O)(O)C(Cl)(Cl)P(=O)(O)O | -1.2% (inactive) |
| CO/N=C(\C(=O)N[C@@H]1C(=O)N2C(C(=O)O)=C(CSc3nc(=O)c(O)nn3C)CS[C@H]12)c1csc(N)n1 | -26.6% (inactive) |
| NC(=O)C(c1ccccc1)(c1ccccc1)[C@@H]1CCN(CCc2ccc3c(c2)CCO3)C1 | -129% (inactive) |
| NCCNCCNCCNCCN | -0.2% (inactive) |
| C#C[C@]1(O)CC[C@H]2[C@@H]3CCc4cc(OC5CCCC5)ccc4[C@H]3CC[C@@]21C | 102% (active) |
| O=C(NCCCN1CCOCC1)c1ccc(Cl)cc1 | 1.5% (inactive) |
| CC[C@H](C)[C@H](N)C(=O)O | -17.5% (inactive) |
| Cc1nc2ccccc2n1Cc1ccc(Cl)cc1 | 52.8% (active) |
| C[N+](C)(C)CC(O)CC(=O)[O-] (stereo not given) | 17.4% (inactive) |

| Compound | viability decrease |
| --- | --- |
| CN1CC[C@H](c2c(O)cc(O)c3c(=O)cc(-c4ccccc4Cl)oc23)[C@H](O)C1 | 73.7% (active) |
| COc1ccc(-n2nc(CCC(=O)N(C)O)cc2-c2ccc(Cl)cc2)cc1 | 91.8% (active) |
| O=C(O)CCCCC(=O)O | -6.5% (inactive) |
| Cc1cccn2c(=O)c(-c3nnn[nH]3)cnc12 | 2.1% (inactive) |
| Cc1cc(CC(C)CC(C)(C)C)n(O)c(=O)c1 (stereo not given) | 94.2% (active) |
| CCC1C(=O)OCC1Cc1cncn1C (stereo not given) | 2.7% (inactive) |
| O=C1OC2(c3ccccc31)c1cc(I)c(O)c(I)c1Oc1c2cc(I)c(O)c1I | -45.8% (inactive) |
| N[C@@H](Cc1ccc(O)cc1)C(=O)O | -7.6% (inactive) |
| CCOCCn1c(N2CCCN(C)CC2)nc2ccccc21 | -10.6% (inactive) |
| O=C1NCN(c2ccccc2)C12CCN(CCCC(c1ccc(F)cc1)c1ccc(F)cc1)CC2 | 99.7% (active) |
| CCN(CC)C(=O)Nc1ccc(OCC(O)CNC(C)(C)C)c(C(C)=O)c1 (stereo not given) | 0.3% (inactive) |
| Cc1ncc([N+](=O)[O-])n1C | 38.9% (inactive) |
| CN(C)CCOC1=Cc2ccccc2Sc2ccc(Cl)cc21 | 99.3% (active) |
| C[C@]1(Cn2ccnn2)[C@H](C(=O)O)N2C(=O)C[C@H]2S1(=O)=O | -2.3% (inactive) |
| CCOc1ccccc1C(N)=O | -5.85% (inactive) |
| N#Cc1cc(NC(=O)C(=O)O)c(Cl)c(NC(=O)C(=O)O)c1 | -38.9% (inactive) |
| Clc1cc(Cl)c(OCC#CI)cc1Cl | 93.8% (active) |
| CCCCC(CC)COC(=O)c1ccccc1O (stereo not given) | 9.8% (inactive) |
| CCOc1ccccc1OCC1CNCCO1 (stereo not given) | 1.7% (inactive) |
